# Measurements as given in the supplement of paper PMC8728848.
# The full list was thinned out, with the strongest signals kept by preference.
# Tests used:
# Assay in all cases: glycan array binding signal (z-score within array); higher = stronger binding
# Conditions in all cases: glycan notation: IUPAC condensed, linker removed
# Fuc(a1-2)Gal = biological target: Fuc(a1-2)Gal
# Summary of the method: (§1)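 Glycan array data were curated from 3228 arrays in the Consortium for Functional Glycomics database and kept only where the protein sequence was available. Glycan names were converted to IUPAC-condensed notation, and columns mapping to the same glycan were averaged. The binding signal is a within-array Z-score, averaged across arrays of the same protein sequence at different concentrations or buffers and across linkers. Negative Z-scores can be read as non-binding.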
# [1] = biological target: Fuc(a1-2)Gal(b1-3)GalNAc(a1-3)[Fuc(a1-2)]Gal(b1-4)GlcNAc
# Summary of the method: as §1
# [2] = biological target: Fuc(a1-2)Gal(b1-3)[Fuc(a1-4)]GlcNAc(b1-3)[Gal(b1-4)GlcNAc(b1-6)]Gal(b1-4)Glc
# Summary of the method: as §1
# [3] = biological target: Fuc(a1-2)Gal(b1-4)GlcNAc(b1-2)Man(a1-3)[Fuc(a1-2)Gal(b1-4)GlcNAc(b1-2)Man(a1-6)]Man(b1-4)GlcNAc(b1-4)[Fuc(a1-6)]GlcNAc
# Summary of the method: as §1
# [4] = biological target: Fuc(a1-2)Gal(b1-4)GlcNAc(b1-3)[Fuc(a1-3)[Gal(b1-4)]GlcNAc(b1-6)]Gal(b1-4)Glc
# Summary of the method: as §1
# [5] = biological target: Fuc(a1-2)Gal(b1-4)GlcNAc(b1-6)GalNAc
# Summary of the method: as §1
# [6] = biological target: Fuc(a1-2)Gal(b1-4)[Fuc(a1-3)]GlcNAc(b1-2)Man(a1-3)[Fuc(a1-2)Gal(b1-4)[Fuc(a1-3)]GlcNAc(b1-2)Man(a1-6)]Man(b1-4)GlcNAc(b1-4)[Fuc(a1-6)]GlcNAc
# Summary of the method: as §1
# [7] = biological target: Fuc(a1-2)[Gal(a1-3)]Gal(b1-3)GlcNAc(b1-2)Man(a1-3)[Fuc(a1-2)[Gal(a1-3)]Gal(b1-3)GlcNAc(b1-2)Man(a1-6)]Man(b1-4)GlcNAc(b1-4)GlcNAc
# Summary of the method: as §1
# [8] = biological target: Fuc(a1-2)[Gal(a1-3)]Gal(b1-3)GlcNAc(b1-6)GalNAc
# Summary of the method: as §1
# [9] = biological target: Fuc(a1-2)[Gal(a1-3)]Gal(b1-4)GlcNAc
# Summary of the method: as §1
# [10] = biological target: Fuc(a1-2)[GalNAc(a1-3)]Gal(b1-4)GlcNAc(b1-2)Man(a1-3)[Fuc(a1-2)[GalNAc(a1-3)]Gal(b1-4)GlcNAc(b1-2)Man(a1-6)]Man(b1-4)GlcNAc(b1-4)[Fuc(a1-6)]GlcNAc
# Summary of the method: as §1
# [11] = biological target: Fuc(a1-2)[GalNAc(a1-3)]Gal(b1-4)[Fuc(a1-3)]GlcNAc(b1-3)GalNAc
# Summary of the method: as §1
# [12] = biological target: Fuc(a1-3)[Gal(b1-4)]GlcNAc(b1-6)GalNAc
# Summary of the method: as §1
# [13] = biological target: Gal(a1-3)Gal(b1-4)GlcNAc(b1-2)Man
# Summary of the method: as §1
# [14] = biological target: Gal(b1-3)GalNAc(b1-4)Gal(b1-4)Glc
# Summary of the method: as §1
# [15] = biological target: Gal(b1-3)[Neu5Ac(b2-6)]GalNAc
# Summary of the method: as §1
# Gal(b1-4)GlcNAc(b1-2)Man = biological target: Gal(b1-4)GlcNAc(b1-2)Man
# Summary of the method: as §1
# [16] = biological target: Gal(b1-4)GlcNAc(b1-2)Man(a1-3)[Gal(b1-4)GlcNAc(b1-2)Man(a1-6)]Man(b1-4)GlcNAc(b1-4)[Fuc(a1-6)]GlcNAc
# Summary of the method: as §1
# [17] = biological target: Gal(b1-4)GlcNAc(b1-2)[Gal(b1-4)GlcNAc(b1-4)]Man(a1-3)[Gal(b1-4)GlcNAc(b1-2)[Gal(b1-4)GlcNAc(b1-6)]Man(a1-6)]Man(b1-4)GlcNAc(b1-4)GlcNAc
# Summary of the method: as §1
# [18] = biological target: Gal(b1-4)GlcNAc(b1-2)[Gal(b1-4)GlcNAc(b1-6)]Man(a1-6)[Gal(b1-4)GlcNAc(b1-2)Man(a1-3)]Man(b1-4)GlcNAc(b1-4)[Fuc(a1-6)]GlcNAc
# Summary of the method: as §1
# [19] = biological target: Gal(b1-4)GlcNAc(b1-3)Gal(b1-4)GlcNAc(b1-2)Man(a1-3)[Gal(b1-4)GlcNAc(b1-3)Gal(b1-4)GlcNAc(b1-2)Man(a1-6)]Man(b1-4)GlcNAc(b1-4)[Fuc(a1-6)]GlcNAc
# Summary of the method: as §1
# [20] = biological target: Gal(b1-4)GlcNAc(b1-3)Gal(b1-4)GlcNAc(b1-2)[Gal(b1-4)GlcNAc(b1-3)Gal(b1-4)GlcNAc(b1-6)]Man(a1-6)[Gal(b1-4)GlcNAc(b1-3)Gal(b1-4)GlcNAc(b1-2)Man(a1-3)]Man(b1-4)GlcNAc(b1-4)[Fuc(a1-6)]GlcNAc
# Summary of the method: as §1
# [21] = biological target: Gal(b1-4)GlcNAc(b1-3)Gal(b1-4)GlcNAc(b1-3)Gal(b1-4)GlcNAc(b1-2)[Gal(b1-4)GlcNAc(b1-3)Gal(b1-4)GlcNAc(b1-3)Gal(b1-4)GlcNAc(b1-6)]Man(a1-6)[Gal(b1-4)GlcNAc(b1-3)Gal(b1-4)GlcNAc(b1-3)Gal(b1-4)GlcNAc(b1-2)Man(a1-3)]Man(b1-4)GlcNAc(b1-4)[Fuc(a1-6)]GlcNAc
# Summary of the method: as §1
# [22] = biological target: Gal(b1-4)GlcNAc(b1-3)Gal(b1-4)GlcNAc(b1-3)Gal(b1-4)GlcNAc(b1-3)Gal(b1-4)GlcNAc(b1-2)Man(a1-3)[Gal(b1-4)GlcNAc(b1-3)Gal(b1-4)GlcNAc(b1-3)Gal(b1-4)GlcNAc(b1-3)Gal(b1-4)GlcNAc(b1-2)Man(a1-6)]Man(b1-4)GlcNAc(b1-4)GlcNAc
# Summary of the method: as §1
# [23] = biological target: Gal(b1-4)GlcNAc(b1-3)Gal(b1-4)GlcNAc(b1-3)Gal(b1-4)GlcNAc(b1-3)Gal(b1-4)GlcNAc(b1-2)[Gal(b1-4)GlcNAc(b1-3)Gal(b1-4)GlcNAc(b1-3)Gal(b1-4)GlcNAc(b1-3)Gal(b1-4)GlcNAc(b1-6)]Man(a1-6)[Gal(b1-4)GlcNAc(b1-3)Gal(b1-4)GlcNAc(b1-3)Gal(b1-4)GlcNAc(b1-3)Gal(b1-4)GlcNAc(b1-2)Man(a1-3)]Man(b1-4)GlcNAc(b1-4)[Fuc(a1-6)]GlcNAc
# Summary of the method: as §1
binder,measurement,setting,value
"ECL (Erythrina cristagalli), Q6YD91 (protein) VETISFSFSEFEPGNNDLTLQGAAIITQSGVLQLTKINQNGMPAWDSTGRTLYTKPVHIWDMTTGTVASFETRFSFSIEQPYTRPLPADGLVFFMGPTKSKPAQGYGYLGVFNNSKQDNSYQTLAVEFDTFSNPWDPPQVPHIGIDVNSIRSIKTQPFQLDNGQVANVVIKYDASSKILLAVLVYPSSGAIYTIAEIVDVKQVLPEWVDVGLSGATGAQRDAAETHDVYSWSFHASLPETND",glycan array binding signal (z-score),Fuc(a1-2)Gal,-0.188
same,glycan array binding signal (z-score),[1],-0.443
same,glycan array binding signal (z-score),[2],-0.094
same,glycan array binding signal (z-score),[3],-0.031
same,glycan array binding signal (z-score),[4],0.053
same,glycan array binding signal (z-score),[5],-0.165
same,glycan array binding signal (z-score),[6],-0.185
same,glycan array binding signal (z-score),[7],-0.173
same,glycan array binding signal (z-score),[8],-0.206
same,glycan array binding signal (z-score),[9],-0.306
same,glycan array binding signal (z-score),[10],-0.274
same,glycan array binding signal (z-score),[11],0.775
same,glycan array binding signal (z-score),[12],0.251
same,glycan array binding signal (z-score),[13],-0.116
same,glycan array binding signal (z-score),[14],-0.141
same,glycan array binding signal (z-score),[15],-0.546
same,glycan array binding signal (z-score),Gal(b1-4)GlcNAc(b1-2)Man,-0.311
same,glycan array binding signal (z-score),[16],0.114
same,glycan array binding signal (z-score),[17],4.03
same,glycan array binding signal (z-score),[18],5.09
same,glycan array binding signal (z-score),[19],4.13
same,glycan array binding signal (z-score),[20],6.18
same,glycan array binding signal (z-score),[21],5.28
same,glycan array binding signal (z-score),[22],3.58
same,glycan array binding signal (z-score),[23],5.63
